For assay [1], the target named is Lysosomal acid glucosylceramidase (Homo sapiens) (UniProt P04062). Nature of the assay: Glucocerebrosidase-p2 (AID 348; in the data active = potency below about 10 µM; also: potency is read from the fitted curve at half-maximal effect). As to conditions: purified GBA, blue fluorogenic substrate, 40 min. A digest of the protocol: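 Normal human glucocerebrosidase (0.2 nM) with blue fluorogenic substrate (80 uM final) in citrate/phosphate pH 5.9 with 10mM sodium taurocholate, 0.01% tween-20; 40 min RT, NaOH/glycine stop; fluorescence Ex 365/Em 440; AC50 from a titration from 0.6 nM upwards.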
Lysosomal acid glucosylceramidase (Homo sapiens), sequence (P04062 whole entry, looked up): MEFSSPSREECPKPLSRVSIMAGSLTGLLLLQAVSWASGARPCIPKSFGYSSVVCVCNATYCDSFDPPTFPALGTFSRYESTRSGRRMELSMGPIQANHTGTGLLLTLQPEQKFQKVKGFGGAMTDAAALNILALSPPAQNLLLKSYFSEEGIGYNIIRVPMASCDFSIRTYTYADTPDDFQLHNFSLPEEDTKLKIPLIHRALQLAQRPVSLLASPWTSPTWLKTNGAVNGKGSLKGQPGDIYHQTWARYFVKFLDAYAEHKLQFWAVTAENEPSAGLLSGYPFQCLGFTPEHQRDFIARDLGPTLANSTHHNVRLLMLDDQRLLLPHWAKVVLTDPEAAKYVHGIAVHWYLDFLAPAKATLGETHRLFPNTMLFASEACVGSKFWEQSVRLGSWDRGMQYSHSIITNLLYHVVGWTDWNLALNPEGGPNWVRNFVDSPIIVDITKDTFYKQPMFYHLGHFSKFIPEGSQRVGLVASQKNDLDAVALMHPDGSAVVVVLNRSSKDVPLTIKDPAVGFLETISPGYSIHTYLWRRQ

The nature of assay [2]: AP1 Signaling Pathway (AID 357).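 Also: ME-180 reporter cells stimulated with EGF at its EC50 level; % is scaled to controls: 0 for no effect and ±100 for the full control effect.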 As to conditions: ME-180 AP-1-bla reporter, EGF-induced, beta-lactamase ratio, 5 h; at 7.69 µM (top of the series) unless noted. Summed up:
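First, ME-180 AP-1-bla cells were cultured overnight at 37 °C in low-serum Opti-MEM. Next, titrated compounds with EC50 EGF were incubated 5 hours. Finally, CCF4 was added for 2.5 hours and the 460/530 nm ratio recorded.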

Assay [3] deals with Cytochrome P450 1A2 (Homo sapiens) (UniProt P05177). Nature of the assay: p450-cyp1a2 (AID 410; calls by dose curve; also: potency is read from the fitted curve at half-maximal effect). Particulars: recombinant CYP1A2, luciferin-ME demethylation, luminescence; series mostly up to 11.4 µM. Summed up: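 Luminescent demethylation readout: Luciferin-ME (100uM, equal to Km) turned over by 20nM CYP1A2 for 60 min at room temperature after NADPH regeneration addition, following 10 min compound preincubation. Normalization used 57 uM furafylline as full inhibition.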
Cytochrome P450 1A2 (Homo sapiens), sequence (P05177 whole entry, looked up): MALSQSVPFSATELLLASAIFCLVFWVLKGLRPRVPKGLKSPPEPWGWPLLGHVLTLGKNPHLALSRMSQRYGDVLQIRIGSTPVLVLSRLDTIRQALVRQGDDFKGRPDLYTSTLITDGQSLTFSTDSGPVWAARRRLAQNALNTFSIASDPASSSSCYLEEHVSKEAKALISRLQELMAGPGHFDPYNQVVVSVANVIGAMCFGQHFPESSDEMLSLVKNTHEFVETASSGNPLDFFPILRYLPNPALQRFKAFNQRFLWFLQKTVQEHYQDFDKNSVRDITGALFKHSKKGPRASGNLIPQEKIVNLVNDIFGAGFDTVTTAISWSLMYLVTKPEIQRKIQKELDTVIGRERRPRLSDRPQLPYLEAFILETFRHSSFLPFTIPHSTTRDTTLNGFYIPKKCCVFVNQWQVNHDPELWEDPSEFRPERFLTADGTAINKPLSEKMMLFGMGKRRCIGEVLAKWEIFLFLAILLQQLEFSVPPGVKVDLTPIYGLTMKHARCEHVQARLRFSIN

Assay [4] is described as follows: Stat Signaling Pathway (AID 446).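 Also: ME-180 cervical cancer cells given 40 pM IL-6 alongside compound; SIE-controlled beta-lactamase reporter measured as 460/530 nm FRET emission ratio; % is scaled to controls: 0 for no effect and ±100 for the full control effect.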 As to conditions: ME-180 SIE beta-lactamase reporter, IL-6 stimulated, 5 h; at 7.69 µM (top of the series) unless noted. A digest of the protocol: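 FRET read-out (405 nm excitation, 460/530 nm emission) of a beta-lactamase reporter under a STAT-inducible element in ME-180 cervical carcinoma cells. Cells with compound receive 40 pM IL-6 for 5 h. Values are normalised to AC90 stimulation and AC90 JAK-inhibitor controls.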

For assay [5], the target named is Glucocorticoid receptor (Homo sapiens) (UniProt P04150). Nature of the assay: GR-GFP Redistribution (AID 450;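 active = compounds whose dose series gives a full or clear partial fitted curve of increased nuclear translocation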; also: potency is read from the fitted curve at half-maximal effect). Particulars: U2OS GR-GFP nuclear translocation, laser cytometry, 2 h.
Glucocorticoid receptor (Homo sapiens), sequence (P04150 whole entry, looked up): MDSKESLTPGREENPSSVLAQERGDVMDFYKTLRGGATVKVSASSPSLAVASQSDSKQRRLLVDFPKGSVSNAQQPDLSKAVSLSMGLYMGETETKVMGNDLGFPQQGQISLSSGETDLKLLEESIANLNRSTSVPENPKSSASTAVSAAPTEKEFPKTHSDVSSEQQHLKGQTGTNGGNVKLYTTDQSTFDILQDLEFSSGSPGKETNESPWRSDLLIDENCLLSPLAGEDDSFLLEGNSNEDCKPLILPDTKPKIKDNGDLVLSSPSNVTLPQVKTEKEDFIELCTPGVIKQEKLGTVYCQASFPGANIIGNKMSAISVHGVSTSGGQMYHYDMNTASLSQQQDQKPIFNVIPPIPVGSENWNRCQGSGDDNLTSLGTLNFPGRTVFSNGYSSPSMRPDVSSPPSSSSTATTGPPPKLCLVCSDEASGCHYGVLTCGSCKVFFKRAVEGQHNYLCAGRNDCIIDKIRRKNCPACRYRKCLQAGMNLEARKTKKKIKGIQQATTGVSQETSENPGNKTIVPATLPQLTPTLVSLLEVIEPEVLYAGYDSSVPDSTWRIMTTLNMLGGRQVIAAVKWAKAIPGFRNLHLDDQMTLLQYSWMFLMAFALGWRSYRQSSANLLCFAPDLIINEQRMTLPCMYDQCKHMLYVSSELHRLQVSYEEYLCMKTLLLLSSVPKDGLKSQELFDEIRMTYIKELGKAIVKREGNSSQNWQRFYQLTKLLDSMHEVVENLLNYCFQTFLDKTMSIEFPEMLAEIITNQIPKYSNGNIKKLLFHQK
Assay [6] has the same target. Nature of the assay: GR-EFC Redistribution (AID 451; calls by dose curve; also: potency is read from the fitted curve at half-maximal effect). Particulars: CHO-K1 GR-EFC translocation, beta-gal luminescence, 2 h. Summed up:
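CHO-K1 cells stably expressing nuclear-localized β-gal enzyme acceptor and GR fused C-terminally to the enzyme donor fragment; ligand-driven nuclear translocation restores β-gal by complementation. Compounds titrated up to 46 uM final, 2 h at 37 °C; luminescence read.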

For assay [7], the target named is Mitogen-activated protein kinase 10 (Mus musculus) (UniProt Q61831). Nature of the assay: JNK3 AlphaScreen Assay (AID 530).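 Also: kinase came from lysate of stimulated human HepG2 cells; signal reports phosphorylation of biotinylated GST-cJun 1-79 at Ser73 with 10 µM ATP; % is scaled to controls: 0 for no effect and ±100 for the full control effect.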 Particulars: JNK3 lysate, c-Jun phosphorylation; series mostly up to 57.1 µM. A digest of the protocol:
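Phosphorylation of biotinylated GST-cJun(1-79) at Ser73 is measured by AlphaScreen proximity luminescence. Enzyme is JNK3 in HepG2 lysates activated with interleukin-1beta and tumor necrosis factor alpha; ATP is 10 uM final.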
(In general: In Alpha technology, singlet oxygen from a donor bead excites a nearby acceptor bead.)

Assay [8] concerns the target 3',5'-cyclic-AMP phosphodiesterase 4B (Homo sapiens) (UniProt Q07343). Nature of the assay: qHTS Assay for Inhibitors of PDE-IV (AID 607; active = well fitted activation curve with a large enough effect in the main read-out, with a control signal flat, not every such curve was filed as active; also: % of control where 0% means no effect). As to conditions: HEK293 ACTOne CNG channel cells, membrane potential fluorescence; series mostly up to 22.9 µM. A digest of the protocol: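 Cell-based read-out of cAMP via a modified cyclic nucleotide-gated channel and membrane potential dye (535/590 nm) in HEK293 cells expressing PDE4 endogenously. Compounds tested up to 22.9 uM final; 100 uM RO 20-1724 reference.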
(In qHTS, concentration-response curves come from the screen itself.)

For assay [9], the target named is Cytochrome P450 2C19 (Homo sapiens) (UniProt P33261). Nature of the assay: qHTS Assay for Inhibitors and Substrates of Cytochrome P450 2C19 (AID 899; active = well fitted curve in the direction sought with a large enough effect; an effect the other way counts as inactive or inconclusive; also: potency is read from the fitted curve at half-maximal effect; nearly all actives have a fitted effect of over 60% in size). Particulars: recombinant CYP2C19, luciferin-H EGE luminescence; series mostly up to 11.4 µM. Summed up: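 In 50mM KPO4, the reaction held 5nM enzyme and KM-level (10uM) Luciferin-H EGE; it ran 60 min at 37C after NADPH regeneration and a 10 min compound preincubation. Luminescence values were scaled to 57uM ketoconazole as complete inhibition.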
Cytochrome P450 2C19 (Homo sapiens), sequence (P33261 whole entry, looked up): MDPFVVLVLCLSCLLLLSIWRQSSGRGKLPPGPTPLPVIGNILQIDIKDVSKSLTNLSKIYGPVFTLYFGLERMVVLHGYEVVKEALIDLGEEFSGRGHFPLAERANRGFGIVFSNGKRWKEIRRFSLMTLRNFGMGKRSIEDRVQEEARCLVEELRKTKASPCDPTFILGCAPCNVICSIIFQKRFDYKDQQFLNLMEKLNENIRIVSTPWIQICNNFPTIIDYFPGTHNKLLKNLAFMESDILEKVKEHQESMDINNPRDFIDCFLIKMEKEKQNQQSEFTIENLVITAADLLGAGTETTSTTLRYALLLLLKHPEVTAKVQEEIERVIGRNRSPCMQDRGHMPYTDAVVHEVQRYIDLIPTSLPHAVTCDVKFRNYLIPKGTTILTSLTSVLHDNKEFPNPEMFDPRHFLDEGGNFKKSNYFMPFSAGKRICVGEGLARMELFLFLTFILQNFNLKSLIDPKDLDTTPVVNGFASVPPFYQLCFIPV

Assay [10] is described as follows: NFAT Signaling Pathway (AID 444).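 Also: carbachol stimulus at about its EC50 of 1 µM final; % is scaled to controls: 0 for no effect and ±100 for the full control effect.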 Particulars: Jurkat NFAT-bla M1, carbachol, beta-lactamase ratio, 5 h; at 7.69 µM (top of the series) unless noted. Summed up:
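Jurkat cells carrying an NFAT-driven β-lactamase reporter and co-transfected muscarinic M1 receptor were treated with compound plus carbachol (1 uM final, an EC50 level) for 5 h at 37 °C. CCF4 loading followed for 1 h at RT; 460/530 nm ratio gave %activity.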

Assay [11] has as its target Cytochrome P450 2D6 (Homo sapiens) (UniProt P10635). Nature of the assay: qHTS Assay for Inhibitors and Substrates of Cytochrome P450 2D6 (AID 891; active = well fitted curve in the direction sought with a large enough effect; an effect the other way counts as inactive or inconclusive; also: potency is read from the fitted curve at half-maximal effect; nearly all actives have a fitted effect of over 60% in size). As to conditions: recombinant CYP2D6, luciferin-ME EGE luminescence; series mostly up to 11.4 µM. A digest of the protocol:
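Luminescent read-out of luciferin formed by 5 nM human CYP2D6 demethylating 30 uM Luciferin-ME EGE (Km level) over 60 min at room temperature after NADPH regeneration addition. Data normalized to full inhibition by 1.43 uM quinidine.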

Assay [12] deals with Cytochrome P450 3A4 (Homo sapiens) (UniProt P08684). Nature of the assay: qHTS Assay for Activators of Cytochrome P450 3A4 (AID 885; active = well fitted curve in the direction sought with a large enough effect; an effect the other way counts as inactive or inconclusive; also: nearly all actives have a fitted effect of over 65% in size). Particulars: recombinant CYP3A4, Luciferin-PPXE luminescence, 60 min; series mostly up to 57.1 µM. Summed up: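 Luminescent readout of luciferin formed from 25 uM Luciferin-PPXE (KM level) by 20 nM CYP3A4 in 200 mM KPO4, with 60 min NADPH-driven reaction at room temperature after 10 min compound exposure. Ketoconazole (57 uM) defined 100% inhibition.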
Cytochrome P450 3A4 (Homo sapiens), sequence (P08684 whole entry, looked up): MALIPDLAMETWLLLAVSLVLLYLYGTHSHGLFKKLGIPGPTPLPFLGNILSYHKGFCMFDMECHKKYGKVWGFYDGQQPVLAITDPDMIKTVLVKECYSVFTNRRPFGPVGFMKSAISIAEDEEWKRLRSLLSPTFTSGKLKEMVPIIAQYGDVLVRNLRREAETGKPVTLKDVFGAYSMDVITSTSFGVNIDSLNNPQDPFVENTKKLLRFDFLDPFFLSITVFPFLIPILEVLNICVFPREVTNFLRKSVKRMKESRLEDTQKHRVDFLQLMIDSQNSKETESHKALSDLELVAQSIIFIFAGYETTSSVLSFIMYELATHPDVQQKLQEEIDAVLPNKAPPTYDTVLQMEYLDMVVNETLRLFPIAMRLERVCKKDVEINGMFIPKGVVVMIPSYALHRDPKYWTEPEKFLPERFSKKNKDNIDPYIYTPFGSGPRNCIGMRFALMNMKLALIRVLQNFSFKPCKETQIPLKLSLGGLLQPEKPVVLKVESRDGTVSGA

For assay [13], the target named is Luciferin 4-monooxygenase (Photinus pyralis) (UniProt P08659). Nature of the assay: Biochemical firefly luciferase enzyme assay for NPC (AID 624030; active = well fitted curve in the direction sought with a large enough effect; an effect the other way counts as inactive or inconclusive;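 also: purified P. pyralis luciferase at 10 nM with luciferin and ATP substrate; 0% = DMSO and -100% = full luciferase inhibition by PTC124 control; nearly all actives have a fitted effect of over 70% in size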). As to conditions: purified P. pyralis luciferase, luminescence, 5 min; series mostly up to 58.6 µM. A digest of the protocol:
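Counter-screen for direct inhibition of the luciferase enzyme by approved-drug library compounds, run at 10 nM enzyme in 50 mM Tris acetate (final). Luminescence was read within 5 min of enzyme-buffer addition and normalized to PTC124 versus DMSO (0%).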

The nature of assay [14]: qHTS Assay for Identification of Small Molecule Agonists for Hypoxia Response Element Signaling Pathway (AID 914; active = well fitted activation curve with a large enough effect in the signal ratio, with a control signal flat, not every such curve was filed as active; the % refers to the signal ratio; also: % of control where 0% means no effect). Particulars: ME-180 (cervical carcinoma) HRE-bla reporter, beta-lactamase ratio, CoCl2, 17 h; active compounds read high. Summed up: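 Compounds in a titration series were added to ME-180 reporter cells alongside an EC50 level of CoCl2. After 17 hours, beta-lactamase activity was read as the 460nm/530nm emission ratio of CCF4, giving AC50 values.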

Unmarked numbers belong to inactive results. Records with an inconclusive call do not appear. Calls of active or inactive are those of the source. Unless noted, calls follow the shape of the dose curve; as a rule, active = well fitted curve in either direction with a large enough effect (not every such curve was filed as active); inconclusive = small, poorly fitted or top-dose-only effect, or another doubt; inactive = flat fitted curve, though single readings scatter.

Cytochrome P450 2D6 (Homo sapiens), sequence (P10635 whole entry, looked up): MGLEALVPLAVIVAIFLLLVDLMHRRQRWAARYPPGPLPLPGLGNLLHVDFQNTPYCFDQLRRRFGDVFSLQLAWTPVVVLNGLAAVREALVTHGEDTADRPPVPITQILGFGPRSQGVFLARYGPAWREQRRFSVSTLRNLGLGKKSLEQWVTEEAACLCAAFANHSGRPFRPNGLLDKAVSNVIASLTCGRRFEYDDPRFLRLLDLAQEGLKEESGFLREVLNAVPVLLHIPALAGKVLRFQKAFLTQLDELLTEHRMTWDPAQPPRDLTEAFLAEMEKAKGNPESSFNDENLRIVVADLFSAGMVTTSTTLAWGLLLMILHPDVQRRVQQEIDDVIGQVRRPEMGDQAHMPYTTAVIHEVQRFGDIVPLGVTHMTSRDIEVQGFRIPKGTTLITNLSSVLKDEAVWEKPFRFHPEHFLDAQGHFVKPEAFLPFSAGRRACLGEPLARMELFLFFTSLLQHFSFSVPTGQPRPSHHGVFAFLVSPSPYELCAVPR
3',5'-cyclic-AMP phosphodiesterase 4B (Homo sapiens), sequence (Q07343 whole entry, looked up): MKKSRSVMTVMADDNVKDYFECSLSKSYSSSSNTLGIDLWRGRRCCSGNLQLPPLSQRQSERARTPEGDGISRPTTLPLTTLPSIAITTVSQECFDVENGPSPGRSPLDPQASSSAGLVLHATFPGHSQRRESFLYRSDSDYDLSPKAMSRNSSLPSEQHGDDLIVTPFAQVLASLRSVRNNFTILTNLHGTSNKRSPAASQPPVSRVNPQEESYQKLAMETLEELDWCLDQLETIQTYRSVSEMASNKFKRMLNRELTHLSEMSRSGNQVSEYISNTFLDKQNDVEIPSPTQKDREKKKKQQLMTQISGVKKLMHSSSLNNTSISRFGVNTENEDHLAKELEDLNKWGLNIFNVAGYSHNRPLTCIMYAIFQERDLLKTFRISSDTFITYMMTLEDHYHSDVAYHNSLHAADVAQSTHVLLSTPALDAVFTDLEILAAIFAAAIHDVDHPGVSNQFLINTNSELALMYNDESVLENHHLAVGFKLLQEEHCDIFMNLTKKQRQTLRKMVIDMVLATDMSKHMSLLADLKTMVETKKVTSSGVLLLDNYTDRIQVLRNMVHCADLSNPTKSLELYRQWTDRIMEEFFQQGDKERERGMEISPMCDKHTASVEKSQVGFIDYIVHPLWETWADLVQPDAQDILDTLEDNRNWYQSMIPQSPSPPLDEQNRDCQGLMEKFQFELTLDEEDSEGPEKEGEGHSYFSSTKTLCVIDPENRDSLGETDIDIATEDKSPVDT
Luciferin 4-monooxygenase (Photinus pyralis), sequence (P08659 whole entry, looked up): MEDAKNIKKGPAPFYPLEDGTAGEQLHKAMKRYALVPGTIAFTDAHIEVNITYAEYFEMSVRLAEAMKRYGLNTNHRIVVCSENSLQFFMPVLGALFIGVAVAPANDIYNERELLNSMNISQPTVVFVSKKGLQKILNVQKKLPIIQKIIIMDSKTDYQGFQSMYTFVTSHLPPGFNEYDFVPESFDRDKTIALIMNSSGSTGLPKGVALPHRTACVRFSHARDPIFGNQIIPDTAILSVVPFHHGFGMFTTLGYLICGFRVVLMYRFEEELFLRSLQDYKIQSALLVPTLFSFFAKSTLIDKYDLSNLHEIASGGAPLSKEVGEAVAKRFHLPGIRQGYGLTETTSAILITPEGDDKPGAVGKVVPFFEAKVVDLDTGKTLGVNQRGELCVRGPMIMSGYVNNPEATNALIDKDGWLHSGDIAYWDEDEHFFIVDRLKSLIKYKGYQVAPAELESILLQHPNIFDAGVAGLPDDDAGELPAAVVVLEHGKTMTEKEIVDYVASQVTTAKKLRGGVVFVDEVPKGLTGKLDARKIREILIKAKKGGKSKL

On to `FC(F)(F)c1nc2ccc(SSc3ccc4nc(C(F)(F)F)[nH]c4c3)cc2[nH]1`, for which the Potency in assay [1] was more than 11.4 µM; in assay [3], 501 nM (active); in assay [5] it was more than 46 µM; in [6] it was more than 9.22 µM; in assay [9], 5.01 µM (active). The values for the activity change, negative = inhibition in [2] and in [7] were -1.24% and 12.4% [at 11.4 µM], respectively. In addition, the activity, negative = inhibition in assay [4] was -6.22%. For the same molecule, in [8], the outcome was inactive.
Regarding `O=S(=O)(O)/C(=C\c1ccccc1)c1ccccc1` (tested in a mixture with another compound), the Potency in [1] was more than 11.4 µM. In addition, the activity change, negative = inhibition in assay [2] is 4.77%; in assay [3], -29% [at 2.29 µM]; in assay [10] it was 11.5%; in assay [7], 4.57% [at 11.4 µM]. The activity, negative = inhibition in [4] was 7.2%. Further, in [8], the molecule was called inactive.
In the case of `CC1(C)N=C(N)N=C(N)N1c1cccc(C(=O)Nc2ccc(S(=O)(=O)F)cc2)c1`, the Potency is more than 11.4 µM in assay [1], more than 46 µM in [5], more than 9.22 µM in assay [6] and 2 µM (active) in assay [11]. For the same molecule, the activity change, negative = inhibition in [2] is -0.165%; in assay [7], 7.01% [at 11.4 µM]. The Potency entry in [3] is “inactive”. The activity, negative = inhibition in assay [4] was 9.13%. The molecule was called inactive in assay [8].
Consider `CCC1=C(C[C@H]2NCCc3cc(OC)c(OC)cc32)C[C@H]2c3ccccc3CCN2C1`, for which the Potency in assay [1] is more than 11.4 µM; in [5], more than 46 µM; in assay [6], more than 9.22 µM; in assay [11] it was 0.316 µM (active). Moreover, the activity change, negative = inhibition is 9.05% in assay [2] and -19.1% in [10]. For the same molecule, the Potency result in assay [3] was “inactive”. In [4], the activity, negative = inhibition is 8.03%. Further, in [12], the activity change, positive = activation is -34.9% [at 11.4 µM].
With `N[C@H](Cc1c[nH]c2ccccc12)P(=O)(O)O`, the Potency was more than 11.4 µM in assay [1] and more than 9.22 µM in assay [6]. Further, the activity change, negative = inhibition in assay [2] is -3.26%; in assay [10], -3.98%; in [7], 4.66% [at 11.4 µM]. The Potency result in assay [3] is “inactive”. For the same molecule, in assay [4], the activity, negative = inhibition is -3.09%. For the same molecule, in assay [8], the result was inactive.
With `O=C(CCN1CC2CCC(CC2)C1)c1cccs1`, the Potency in assay [1] was more than 11.4 µM; in [3] it was 5010 nM (active); in assay [6] it was more than 9.22 µM; in [11], 2 µM (active). The results for the activity change, negative = inhibition in assay [2] and in assay [7] were 17.2% and 0.402% [at 11.4 µM], respectively. The activity, negative = inhibition in [4] is 1.61%. The molecule was classed as inactive in assay [8].
In the case of `O=c1[nH]cnc2[nH]cc(CN3CCCCC3)c12`, the Potency in assay [1] is more than 11.4 µM. Also, the activity change, negative = inhibition is 2.74% in [2], 3.17% in [10] and 0.447% [at 11.4 µM] in [7]. In addition, the Potency result in assay [3] was “inactive”. The activity, negative = inhibition in [4] was 0.346%. Also, the result in assay [8] and in [13] was inactive.
Take `CS(=N)(=O)CC[C@H](N)P(=O)(O)O` (some centres not stated): the values for the Potency in assay [1] and in [6] were more than 11.4 µM and more than 9.22 µM, respectively. Moreover, the activity change, negative = inhibition is -0.909% in assay [2] and -0.082% in assay [10]. The Potency result in [3] is “inactive”. In assay [4], the activity, negative = inhibition is 2.22%. Besides, the molecule was called inactive in [8].
`CC(=O)OC1=CC2=CC[C@H]3[C@H]4CCC(=O)[C@@]4(C)CC(=O)[C@]3(S)[C@]2(C)CC1`: the Potency is more than 11.4 µM in assay [1], more than 46 µM in assay [5] and more than 9.22 µM in [6]. The activity change, negative = inhibition in assay [2] is -0.915%; in assay [3] it was -9.4% [at 2.29 µM]; in assay [10] it was 2.48%. Moreover, in assay [4], the activity, negative = inhibition was -7.63%. The call in assay [8] was inactive. Further, in assay [14], the activation is -4.78%.
With `CN(CCC(=O)O)C1=Nc2ccc(Cl)cc2C(c2ccccc2)=[N+]([O-])C1`, the figures for the Potency in assay [1], in assay [3] and in [6] were more than 11.4 µM, 63.1 nM (active) and more than 9.22 µM, respectively. The activity change, negative = inhibition was -5.9% in [2], 13.9% in assay [10] and 1.43% [at 11.4 µM] in assay [7]. The activity, negative = inhibition in [4] is 1.77%. The molecule was classed as inactive in assay [8].
Turning to `O=C(O)CNC(=O)c1ccc([As](=O)(O)O)cc1`, the Potency in [1] is more than 11.4 µM; in [5], more than 46 µM; in assay [6] it was more than 9.22 µM. Moreover, the values for the activity change, negative = inhibition in [2], in assay [10] and in assay [7] were 9.68%, 7.56% and 36.2% [at 11.4 µM], respectively. In addition, the activity, negative = inhibition in assay [4] was 12.9%. For the same molecule, in assay [8], the call was inactive.
As for `C[C@H](CN(C)C)C(C#N)(c1ccccc1)c1ccccc1`, the Potency is more than 11.4 µM in assay [1], more than 46 µM in [5] and more than 9.22 µM in [6]. Further, the activity change, negative = inhibition was 0.906% in assay [2], -3.4% [at 2.29 µM] in assay [3] and 6.57% [at 11.4 µM] in assay [7]. The activity, negative = inhibition in [4] was 4.38%. For the same molecule, the outcome in assay [8] was inactive. In addition, the activity change, positive = activation in assay [12] is -41.5% [at 11.4 µM].
On to `C=C(C)c1ccccc1` (tested in a mixture with another compound), for which the Potency in assay [1] was more than 11.4 µM. Also, the activity change, negative = inhibition in [2] was -1.01%; in assay [3] it was -19.6% [at 2.29 µM]; in assay [10] it was -21.5%; in assay [7], -9.26% [at 11.4 µM]. Moreover, in assay [4], the activity, negative = inhibition is -6.96%. The outcome in [8] was inactive.
In the case of `CC(=O)O/C(=C1/C[C@H]2[C@@H]3CC=C4C[C@@H](OC(C)=O)CC[C@]4(C)[C@@H]3CC[C@]2(C)C1=O)C(F)(F)F`, the Potency was more than 11.4 µM in [1], 5010 nM (active) in assay [3] and more than 9.22 µM in assay [6]. The activity change, negative = inhibition in [2] was -23.8%. Further, the activity, negative = inhibition in assay [4] was -16.9%. Besides, in assay [8], the molecule was called inactive.

The values are drawn from PubChem BioAssay (NCATS).
